Artemis inh = inhibitors of human Artemis endonuclease activity; actives 0.78% (n = 30,000); recombinant Artemis, quenched FAM hairpin cleavage fluorescence; inhibition, % at 10 µM;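 active = at 10 µM dose, at least 30% inhibition, measured as corrected fluorescence normalized to stimulator and neutral control wells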
The depositor's hits bear a star. This is one part of a sample in which hits are shown more often than they occur.

SMILES	Artemis inh
O=C(COC(=O)Cc1ccccc1)Nc1ncc(Cl)cc1Cl	-13
CC1(C)CC(n2[nH]c(=O)c3c2NC(=O)CSC3c2ccc(F)cc2)CCO1 (stereo unspecified)	-8
CC1=NN(c2ccccc2)C(=O)/C1=C/c1c(O)[nH]c(=S)[nH]c1=O	-11
O=c1[nH]c(=O)n(C2CCCCCC2)c(O)c1C=NCCCN1CCOCC1	12
Cc1cc(NC(=O)COC(=O)c2c(C)nn(Cc3ccccc3Cl)c2C)no1	89*

Source: PubChem
